Compound activity (PubChem)
This is a sample that favours compounds with a hit; in the whole collection about 7.8% have one here.
Vaccinia Venus: qHTS for Stage-Specific Inhibitors of Vaccinia Orthopoxvirus: Venus Reporter Primary qHTS; AID 720580, 2013; Potency, µM (highest dose often 36.5 µM), most hits filed as inhibitors; 330,000 tested, 0.46% active; Vaccinia virus Venus reporter expression, fluorescence; calls by dose curve; tested in A549 cells; also: nearly all actives have a fitted effect of over 30% in size
HCMV inh: qHTS Assay for inhibitors of the human cytomegalovirus (HCMV); HFF cells, HCMV-luciferase reporter, 72 h; hits give low values; activity change, negative = inhibition, % at 57.5 µM; 410,000 tested, 4.5% active; AID 1259415, 2018; in the data active = activity change below about -60%; inconclusive = no clear call, values can overlap the other calls; inactive = above about -39%
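Compounds were evaluated in HFFs infected with an HCMV luciferase reporter virus (MOI 1 PFU/cell). Luciferase in lysates collected 72 h post infection served as the replication measure.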
HCV inh: qHTS Assay for Inhibitors of Hepatitis C Virus (HCV); Huh7.5.1 HCVcc-Cre infection, luciferase reporter, 44 h; Potency, µM (titrated, usually from 41.8 µM), actives largely listed as inhibitors; 340,000 tested, 3.4% active; active = well fitted inhibition curve with a large enough effect; inconclusive = small, poorly fitted or top-dose-only effect, or another doubt; inactive = no such curve, though single readings can be large or run the other way
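Cells seeded at 1,000/well and cultured 4 h, then compounds added followed by HCVcc-Cre virus (~0.5 moi). After 44 h further culture, luciferase substrate was added, plates held 15 min at room temperature, and luminescence read for 15 sec.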
VACV mCherry inh: qHTS for Stage-Specific Inhibitors of Vaccinia Orthopoxvirus: mCherry Reporter Primary qHTS | Vaccinia virus mCherry reporter infection, fluorescence | Potency, µM (doses to about 36.5 µM), most hits filed as inhibitors | 310,000 tested, 0.63% active | AID 720579, 2013; calls by dose curve; tested in A549 cells; also: nearly all actives have a fitted effect of over 35% in size
Marburg entry inh: qHTS for inhibitors of binding or entry into cells for Marburg Virus. AID 540276, 2011. Marburg virus pseudotyped entry inhibition, cell reporter. Potency, µM (doses to about 37.8 µM), actives largely listed as inhibitors. 300,000 tested, 1.8% active; calls by dose curve; tested in HEK293 cells
Lassa entry inh: qHTS for Inhibitors of binding or entry into cells for Lassa Virus; Lassa virus pseudotype entry inhibition, cell reporter; Potency, µM (series often up to 37.9 µM), usual class: inhibitors; 300,000 tested, 1.2% active; AID 540256, 2011; calls by dose curve; tested in HEK293 cells; also: nearly all actives have a fitted effect of over 50% in size
Each line names hits and unclear results; the compound was inactive in the other large screens.

COc1ccc(NC(=O)CCCS(=O)(=O)c2nc(-c3ccc(OC)c(OC)c3)cc(C(F)(F)F)n2)cc1OC	HCMV inh -99.8, Marburg entry inh inconclusive, Lassa entry inh inconclusive (no result: HCV inh)
CCOc1cc(NC(=O)CCl)c(OCC)cc1NC(=O)CCl	HCMV inh inconclusive, HCV inh inconclusive, Marburg entry inh inconclusive, Lassa entry inh inconclusive
CCCCC(=O)NC(c1ccccc1)c1ccc2cccnc2c1O (stereo unspecified)	Vaccinia Venus inconclusive, HCMV inh -99.6, HCV inh 2.82µM, VACV mCherry inh 1.58µM, Marburg entry inh inconclusive, Lassa entry inh inconclusive
Cc1ccc(/C=C/c2nnc(-c3cccs3)o2)cc1	Marburg entry inh 12µM, Lassa entry inh 10µM
CC1CCN(C(=O)CSc2nc(-c3ccc(F)cc3)cc(C(F)(F)F)n2)CC1	none (no result: HCV inh)
O=C(NCCN1CCN(c2cccc(Cl)c2)CC1)c1ccc(CSc2nc3ccncc3[nH]2)cc1	HCMV inh -79, HCV inh inconclusive, Marburg entry inh inconclusive, Lassa entry inh inconclusive
CCCC(=O)NC(c1ccc(OC)cc1)c1ccc2cccnc2c1O (stereo unspecified)	Vaccinia Venus inconclusive, HCMV inh -98.5, HCV inh 3.16µM, VACV mCherry inh 8.91µM, Marburg entry inh inconclusive, Lassa entry inh inconclusive
Cc1ccc(C(O)c2ncc(-c3ccc4ccccc4c3)[nH]2)cc1F (stereo unspecified)	none (no result: HCV inh, Marburg entry inh, Lassa entry inh)
CN(C)c1ccc(/C=N\NC(=O)c2csnn2)cc1	Marburg entry inh 14µM, Lassa entry inh inconclusive
CC(=O)c1cccc(NS(=O)(=O)c2c(C)nc3sc(C)cn3c2=O)c1	none (no result: HCV inh, Marburg entry inh)
CC(=O)c1ccc(N2CCN(C(=O)CCC(=O)c3cccs3)CC2)cc1	HCMV inh -82.4 (no result: Vaccinia Venus, VACV mCherry inh)
CCn1c(=O)cc(OCC(=O)N2CCN(c3ccc(C(C)=O)cc3)CC2)c2ccccc21	none (no result: HCV inh)
CCOC(=O)c1c(NC(=O)c2cccs2)sc2c1CC(C)(C)OC2	HCV inh 7.9µM, Marburg entry inh inconclusive (no result: VACV mCherry inh)
CC(C)(C)c1ccc(/C=C/C(=O)c2ccc(NC3=NCCCS3)cc2)cc1	HCV inh 11.2µM (no result: Vaccinia Venus, VACV mCherry inh, Lassa entry inh)
CCOc1cccc(C2c3[nH]c4ccccc4c3CCN2C(=O)CCC2CCCC2)c1 (stereo unspecified)	Lassa entry inh inconclusive (no result: HCV inh, Marburg entry inh)
O=C1CCC(C(=O)N2CCN(c3cnccn3)CC2)CN1CCc1ccccc1 (stereo unspecified)	none (no result: HCV inh, Marburg entry inh, Lassa entry inh)
Cc1cccc(N(CC(=O)NC(C)c2ccccc2)S(=O)(=O)c2ccccc2)c1C (stereo unspecified)	Marburg entry inh inconclusive, Lassa entry inh inconclusive (no result: HCV inh)
Cc1ccc(S(=O)(=O)N2CCOC2CNC(=O)C(=O)NCCCN2CCOCC2)cc1 (stereo unspecified)	HCMV inh -61 (no result: Vaccinia Venus, VACV mCherry inh, Marburg entry inh, Lassa entry inh)
CC1Cc2ccccc2N1C(=O)CSc1nc2c(c(=O)n(C)c(=O)n2C)n1Cc1ccc(F)cc1 (stereo unspecified)	HCMV inh -106, HCV inh inconclusive
COc1ccccc1C1CC(=O)Nc2cc(C)c(C)cc21 (stereo unspecified)	HCV inh inconclusive, Marburg entry inh inconclusive, Lassa entry inh inconclusive
CCCOc1ccc(-c2nnc(-c3ccco3)o2)cc1	Marburg entry inh inconclusive, Lassa entry inh 8.2µM (no result: Vaccinia Venus, VACV mCherry inh)
COc1cccc2sc3ccc(C#CC4(O)CCCCC4)cc3c(=O)c12	HCV inh inconclusive (no result: Marburg entry inh, Lassa entry inh)
CC(C)(C)OC(=O)N[C@H](Cc1ccccc1)C(=O)N1CCC[C@@H]1C(=O)O	HCMV inh -80 (no result: Vaccinia Venus, VACV mCherry inh, Marburg entry inh, Lassa entry inh)
Nc1nc2c(ncn2COC(CO)CO)c(=O)[nH]1	HCMV inh -81, Marburg entry inh inconclusive
COc1ccc(OC)c(C2CC(=O)Oc3c2c(=O)n(C)c2ccccc32)c1 (stereo unspecified)	none (no result: HCV inh)
COc1ccc(-c2c3c(=O)n(C)c(=O)n(C)c3cn2-c2ccccc2O)cc1	HCMV inh inconclusive, HCV inh inconclusive, VACV mCherry inh inconclusive (no result: Marburg entry inh, Lassa entry inh)
O=C(Nc1ccc2oc(=O)ccc2c1)c1cc([N+](=O)[O-])ccc1N1CCOCC1	none
CCOC(=O)c1c2c(n(-c3ccc(OC)cc3)c1C)C(=O)C(=O)c1ccccc1-2	Vaccinia Venus 4.5µM, HCV inh 7.9µM, VACV mCherry inh 2.8µM, Marburg entry inh inconclusive, Lassa entry inh 2.2µM (no result: HCMV inh)
CN(C)CCCN(CCCNC(=O)/C=N\O)Cc1ccccc1	none (no result: Vaccinia Venus, HCMV inh, HCV inh, VACV mCherry inh, Lassa entry inh)
CCOc1ccc(N(CC)C(=O)COc2cc(=O)n(CC)c3ccccc23)cc1	HCMV inh -95.5, HCV inh inconclusive (no result: Vaccinia Venus, VACV mCherry inh)
CNC(C)Cc1ccc(OC)cc1 (stereo unspecified)	none (no result: Vaccinia Venus, HCV inh, VACV mCherry inh, Marburg entry inh, Lassa entry inh)
Nc1c(Br)cc(C=O)cc1Br	none (no result: HCMV inh, HCV inh, Marburg entry inh, Lassa entry inh)
Cc1ccc(CNC(=O)Cn2c(SCC(=O)Nc3ccc(F)cc3)nc3ccccc32)cc1	HCMV inh -93, Lassa entry inh inconclusive (no result: HCV inh, Marburg entry inh)
CCc1ccc(N2C(=O)CSC23C(=O)N(Cc2cccc(OC)c2)c2ccccc23)cc1 (stereo unspecified)	none (no result: HCV inh, Marburg entry inh)
c1ccc(COc2ccc(-c3cc4nc(NCc5ccc6c(c5)OCO6)ccn4n3)cc2)cc1	HCMV inh -64, VACV mCherry inh inconclusive (no result: HCV inh, Marburg entry inh, Lassa entry inh)
CS(=O)(=O)Nc1ccc(C(=O)Nc2ccc(S(=O)(=O)N3CCCCC3)cc2)cc1	HCMV inh -76
C=C1[C@@H](O)[C@H](Cc2ccccc2)N(Cc2ccccc2Br)S1(=O)=O	Vaccinia Venus 10µM, VACV mCherry inh 10µM (no result: Marburg entry inh, Lassa entry inh)
CCOC(=O)C1=CCN(S(=O)(=O)c2ccc(C)cc2)C1c1ccc(CC)cc1 (stereo unspecified)	HCMV inh -96.8 (no result: HCV inh, Marburg entry inh, Lassa entry inh)
CCOn1c(=O)c(-c2ccc(Cl)cc2)[n+]([O-])c2ccccc21	none (no result: Vaccinia Venus, VACV mCherry inh)
Cc1ccc2[nH]c(=O)c(CN(CCO)Cc3nnnn3Cc3ccco3)cc2c1	none (no result: HCMV inh, HCV inh, Marburg entry inh, Lassa entry inh)
CN(C)/C=N/c1nc2c(ncn2C2CC(O)C(CO)O2)c(=O)[nH]1 (stereo unspecified)	none (no result: HCMV inh, HCV inh, Marburg entry inh, Lassa entry inh)
Cc1cc(C)cc(Oc2coc3cc(OCC(=O)NC4CCCCC4)ccc3c2=O)c1	Vaccinia Venus inconclusive, Marburg entry inh inconclusive (no result: HCV inh)
Cc1ccc(-n2nc3c(=O)n(C(C)C(=O)NCc4ccco4)nc(C)c3c2C)cc1 (stereo unspecified)	none (no result: Marburg entry inh)
CN1CCc2nc(SCC(=O)Nc3ccc(Cl)cc3)c(C#N)cc2C1	HCV inh inconclusive, Marburg entry inh inconclusive (no result: VACV mCherry inh)
CC1(C)CC(=O)C(CS(=O)(=O)c2ccccc2)=C(Cl)C1	HCMV inh -68 (no result: Vaccinia Venus, VACV mCherry inh, Marburg entry inh, Lassa entry inh)
CCOC(=O)[C@]12Cc3c(cc(OC)c(OC)c3OC)[C@H]1N(Cc1ccccc1)C(=O)c1ccccc12	none (no result: Marburg entry inh, Lassa entry inh)
CC(C)c1ccc(/C=N/NC(=O)c2ccccn2)cc1	Marburg entry inh 5µM, Lassa entry inh inconclusive
O=C(Nc1ccc(Br)cn1)c1cnn2c1NC(=C1CC1)C=C2C(F)F	none (no result: HCMV inh, HCV inh, Marburg entry inh, Lassa entry inh)
CN(Cc1ccc(Cl)c(Cl)c1)C(C(=O)NCc1ccccc1)c1ccco1 (stereo unspecified)	VACV mCherry inh inconclusive (no result: HCV inh, Marburg entry inh, Lassa entry inh)
CN(CC(=O)NCCc1ccc(S(N)(=O)=O)cc1)Cc1c(F)cccc1Cl	none (no result: Lassa entry inh)
COc1ccc(C(=O)NC2CCCc3c2cnn3-c2cccc(C)c2C)o1 (stereo unspecified)	HCMV inh -93, HCV inh inconclusive (no result: Vaccinia Venus, VACV mCherry inh, Marburg entry inh, Lassa entry inh)
CCn1c(=O)cc(OCC(=O)N2CCN(c3ccc(OC)cc3)CC2)c2ccccc21	HCMV inh -95.1, Lassa entry inh inconclusive (no result: HCV inh)
Cc1ccc(NNC(=O)c2cc(C(C)(C)C)nn2Cc2ccccc2)cc1	HCV inh inconclusive, VACV mCherry inh inconclusive, Lassa entry inh inconclusive
